Results as given in PubChem BioAssay (NCATS).
Results filed as inconclusive are left out. Activity calls are given as the source filed them. The call rests on the fitted dose curve; tested in HEK293 reporter line.

Test: qHTS for Inhibitors of the Functional Ribonucleoprotein Complex (vRNP) of Lassa (LASV) Arenavirus: LASV Primary Screen - GLuc reporter signal (AID 1347082); further: nearly all actives have a fitted effect of over 60% in size
Conditions: LASV minigenome vRNP, Gaussia luciferase reporter; series mostly up to 57.5 µM; activity change, negative = inhibition: at the top concentration
On the % scale 0 is the no-effect control and ±100 the full control effect; potency means the concentration at half of the fitted maximal effect.

| Structure (SMILES) | activity change, negative = inhibition | Potency |
| --- | --- | --- |
| CC(=O)c1c(C)c2cnc(Nc3ccc(N4CCNCC4)cn3)nc2n(C2CCCC2)c1=O | -25.1% (inactive) |  |
| COc1cc2c(Oc3ccc(-c4cnc(Nc5ccc(F)cc5)n(C)c4=O)cc3F)ccnc2cc1OCCCN1CCOCC1 |  | 21.7 µM (active) |
| C[C@]12CC[C@H](O)CC1=CC[C@@H]1[C@H]2CC[C@]2(C)C(c3cccnc3)=CC[C@H]12 | 3.84% [at 24.7 µM] (inactive) |  |
| CC1=C(C/C=C(\C)CCC[C@H](C)CCC[C@H](C)CCCC(C)C)C(=O)c2ccccc2C1=O | -11.9% (inactive) |  |
| N#CCNC(=O)c1ccc(-c2ccnc(Nc3ccc(N4CCOCC4)cc3)n2)cc1 | 7.07% (inactive) |  |
| O=C(O)[C@H](Cc1c[nH]c2ccccc12)N1C(=O)c2ccccc2C1=O | -13.9% [at 115 µM] (inactive) |  |
| CCCCCCCC(=O)OCC(O)CO (stereo not given) | -0.286% (inactive) |  |
| C=CCn1c(=O)c2cnc(Nc3ccc(N4CCN(C)CC4)cc3)nc2n1-c1cccc(C(C)(C)O)n1 |  | 0.685 µM (active) |
| CNc1nccc(-c2cccnc2Oc2cc(C(=O)Nc3cccc(C(F)(F)F)c3)ccc2C)n1 | -38.3% (inactive) |  |
| COc1c(C)cnc(Cn2cnc3c(Cl)nc(N)nc32)c1C |  | 1.37 µM (active) |
| O=C(Nc1cccc(Cl)c1)Nc1ncc(CCNc2ncnc3ccsc23)s1 | -5.39% (inactive) |  |
| OCc1c[nH]c2ccccc12 | -21.5% [at 115 µM] (inactive) |  |
| CN(C)CC=CC(=O)Nc1cc2c(Nc3ccc(F)c(Cl)c3)ncnc2cc1O[C@H]1CCOC1 |  | 13.7 µM (active) |
| C[C@H](NC(=O)Cc1cc(F)cc(F)c1)C(=O)N[C@@H]1C(=O)N(C)c2ccccc2-c2ccccc21 | 0.524% (inactive) |  |
| Cc1ccccc1C(C(=O)NC1CCCC1)N(C(=O)Cn1cnc2ccccc21)c1cccc(F)c1 (stereo not given) | 3.87% (inactive) |  |
